# Reference: PubChem BioAssay (Tox21)
# Results filed as inconclusive are left out. Active and inactive are the calls of the source. The call rests on the fitted dose curve.
# Assay: qHTS assay for small molecule agonists of the p53 signaling pathway - cell viability (AID 651633);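 further: p53RE-bla HCT reporter cells with a stable beta-lactamase p53 reporter; nearly all actives have a fitted effect of over 30% in size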
# Conditions: p53RE-bla HCT-116 viability, ATP luminescence, 16 h; series mostly up to 83.3 µM
# Source text: National Center for Advancing Translational Sciences [NCATS]
# NIH Chemical Genomics Center [NCGC]
# U.S. Environmental Protection Agency [EPA]
# National Institutes of Environmental Health Sciences [NIEHS]
# National Toxicology Program [NTP]
# U.S. Food and Drug Administration [FDA]
# p53, a tumor suppressor protein, is activated following cellular insult, including DNA damage and other cellular stresses. The activation of p53 regulates cell fate by inducing DNA repair, cell cycle arrest, apoptosis, or cellular senescence. The activation of p53, therefore, is a good indicator of DNA damage and other cellular stresses. […] The activation of the reporter gene under culture conditions can be detected by fluorescence intensity. This cell line was used to screen the Tox21 compound library in a 1536-well plate format and to identify agonists that activate the p53 signaling pathway.
# Tox21 Assay Protocol Summary:
# The p53RE-bla cells were dispensed at 4,000 cells/5 ul/well in 1536-well black wall/clear bottom plates using a Multidrop dispenser. After the assay plates were incubated at a 37 C/5% CO2 incubator for 5 hours, 23 nL of compounds dissolved in DMSO, positive controls or DMSO only was transferred to the assay plate by a pin tool. The plates were incubated at 37 C for 16 hours. After 1 uL of LiveBLAzerTM B/G FRET substrate was added using a Flying Reagent Dispenser, the plates were incubated at room temperature for 2 hours, and fluorescence intensity was measured by an Envision plate reader.
# For cell viability readout that measures cytotoxicity, 4 ul/well of CellTiter-Glo reagent was added into the assay plates using a Flying Reagent Dispenser. After 30 min incubation at room temperature, the luminescence intensity in the plates was measured using a ViewLux plate reader.
row,SMILES,outcome
1,CC(=O)O[Si](C)(OC(C)=O)OC(C)=O,inactive
2,CC1=C(O)C(=O)C(C)O1 (stereo not given),inactive
3,CCCCC1CCC(O)CC1 (stereo not given),inactive
4,O=NN(CCCl)C(=O)NC1CCCCC1,inactive
5,CCCCCCCCCOC(=O)c1ccccc1C(=O)OCCCCCCCCC,inactive
6,C=CCOC(=O)CCCCCC,inactive
7,CCCC(=O)Nc1ccc(OCC(O)CNC(C)C)c(C(C)=O)c1 (stereo not given),inactive
8,NCC1(Cc2noc(=O)[nH]2)CCCCC1,inactive
9,Cc1cccc(Cl)c1,inactive
10,CSc1cnccn1,inactive
11,Cc1ccc(C)c([N+](=O)[O-])c1,inactive
12,CCCCOCC(C)O (stereo not given),inactive
13,O=C[O][Al]([O]C=O)[O]C=O,inactive
14,CCCCOC(=O)C(C)O (stereo not given),inactive
15,Cc1ccc2c(c1)C(=O)c1ccccc1C2=O,inactive
16,CCCCOCCOC(=O)COc1ccc(Cl)cc1Cl,inactive
17,CCO,inactive
18,CCCC(=O)OC/C=C(\C)CCC=C(C)C,inactive
19,CCC(C)C(=O)OCCc1ccccc1 (stereo not given),inactive
20,CN(C)CCCO[C@@H]1[C@H]2OC(C)(C)O[C@H]2O[C@@H]1C(O)CO (stereo not given in full),inactive

row,SMILES,outcome
1,ONc1ccccc1,inactive
2,C=CC/C=C/C,inactive
3,CCC/C=C(\C=O)CC,inactive
4,CC(C)CO,inactive
5,O=C1CCC(=O)N1Cl,inactive
6,CC(=O)O[C@@H]1CC2CCC1(C)C2(C)C (stereo not given in full),inactive
7,CCCCOC(=O)[C@H](C)O,inactive
8,CC(O)CC(C)O (stereo not given),inactive
9,COC(=O)CCCCC(=O)O,inactive
10,CCCCSCCCC,inactive
11,N#Cc1cscn1,inactive
12,CCCCCCCCCCOC(C)=O,inactive
13,COC(=O)/C=C\C(=O)O,inactive
14,CCC(C)OC(C)CC (stereo not given),inactive
15,CNCCS(=O)(=O)O,inactive
16,c1ccc(B(c2ccccc2)c2ccccc2)cc1,inactive
17,CC(=O)OCC(=O)Nc1cc(C#N)cc(NC(=O)COC(C)=O)c1Cl,inactive
18,Nc1nnnn1-c1ccccc1,inactive
19,CC1OCCC1=O (stereo not given),inactive
20,CC/C(C)=N\O[Si](C)(O/N=C(\C)CC)O/N=C(\C)CC,inactive
